Experimental findings from PubChem BioAssay AID1558 (National Center for Advancing Translational Sciences (NCATS), 2009) are described below.

SMILES strings stand for the structures. Results filed as inconclusive are left out. The source made the active and inactive calls. Calls follow the shape of the dose curve; as a rule, active = well fitted inhibition curve with a large enough effect; inconclusive = small, poorly fitted or top-dose-only effect; inactive = flat fitted curve, though single readings scatter.

The test deals with Microtubule-associated protein tau (Homo sapiens) (UniProt P10636). The test can be described thus: Confirmation Concentration-Response Assay for Inhibitors of Tau Fibril Formation, Thioflavin T Binding. Conditions: recombinant tau K18 P301L (four-repeat tau fragment) heparin fibrillization, ThT fluorescence. From the text: NIH Molecular Libraries Probe Production Network [MLPCN] NIH Chemical Genomics Center [NCGC] MLPCN Grant: X01 MH083262-01 Assay Provider: Carlo Ballatore, University of Pennsylvania NCGC Assay Overview: The microtubule-associated protein tau is an abundant protein in the axons of neurons that stabilizes microtubules. With its ability to modulate microtubule dynamics, tau contributes directly or indirectly, to key structural and regulatory cellular functions. Particularly important is the influence tau exerts on axonal transport, which allows signaling molecules, trophic factors and other essential cellular constituents to travel along the axons. Under pathological conditions, tau becomes sequestered into insoluble aggregates called neurofibrillary tangles. […] This assay monitors tau fibrillization by Thioflavin T (ThT) fluorescence. […]
Chain of Microtubule-associated protein tau (Homo sapiens) (P10636 561-689 P618L limits assumed): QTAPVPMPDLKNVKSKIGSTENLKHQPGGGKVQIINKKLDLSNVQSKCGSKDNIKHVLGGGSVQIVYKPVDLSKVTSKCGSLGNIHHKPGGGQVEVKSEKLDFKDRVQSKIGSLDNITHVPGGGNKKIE
For screening, 2 uL/well human K18 P301L (15 uM unlabeled and 0.24 uM Alexa 594-labeled tau, final concentrations) in reagent buffer (100 mM sodium acetate pH 7) was dispensed into black solid 1536-well plates (Grenier) using a solenoid-based dispenser. […] After a 1 hr ambient incubation, the plates were read by an Envision (Perkin Elmer) to monitor ThT fluorescence (450/8 nm excitation and 510/23 nm emission). […]

Consider `CC(N)[C@H](O)c1ccc(O)c(O)c1` (stereo partly specified), for which the Potency was 7.94 µM (active).
